Consider 40 compounds from PubChem BioAssay (Tox21).

Several values for one entry are separate records, joined by “and”; a condition that tells them apart may be missing. Equal entries are not always repeated. Inconclusive results are not listed. Activity calls are given as the source filed them. Calls come from the whole dose curve; as a rule, active = well fitted cell-killing curve with a large enough effect in the repeat runs; inconclusive = weak or mixed curves, or effect the other way; inactive = flat fitted curve, though single readings scatter.
% is set by controls: 0 for no effect and ±100 for the full control effect; potency is the fitted concentration of half-maximal effect.

The nature of the assay: Human pregnane X receptor (PXR) small molecule agonists, qHTS cell viability counter screen (AID 1346977). Note: nearly all actives have a fitted effect of over 50% in size. The settings on record: PXR-Luc HepG2 viability, CellTiter-Fluor, 24 h; series mostly up to 92.4 µM; activity change, negative = cytotoxicity: at the top concentration. The text has this:
U.S. Tox21 Program National Center for Advancing Translational Sciences [NCATS] NIH Chemical Genomics Center [NCGC] U.S. Environmental Protection Agency [EPA] National Institutes of Environmental Health Sciences [NIEHS] National Toxicology Program [NTP] U.S. Food and Drug Administration [FDA] Tox21 Assay Overview: The human pregnane X receptor (hPXR) regulates the expression of several drug metabolizing enzymes and induction of these proteins is a major mechanism for developing drug resistance in cancer. One such key enzyme catalyzing the drug metabolism is cytochrome P450 3A4 (CYP3A4). Changes in CYP3A4 expression affect drug metabolism, thereby reducing the therapeutic efficacy and altering toxicological response to a drug and which finally causes adverse drug interaction. To screen Tox21 libraries for compounds that activate hPXR-mediated CYP3A4 gene expression, PXR-Luc HepG2 cells were used. Also cytotoxicity of the compounds was tested in parallel by measuring the cell viability using CellTiter-Fluor assay system in the same wells.
Tox21 Assay Protocol Summary: PXR-Luc HepG2 cells were dispensed at 2,000 per well in 5uL of assay medium containing 5% charcoal-stripped FBS into white solid bottom 1536-well plates (Corning Life Sciences, Corning, NY) using a Multidrop Combi (Thermo Scientific, Waltham, MA) dispenser. The assay plates were incubated at 37 C and 5% CO2 for 5hr, and then 23nL of compounds dissolved in DMSO and positive control were transferred using a Pintool station (Wako, San Diego, CA). The assay plates were incubated at 37C and 5% CO2 for 24hr. For cytotoxicity read, after 23hr incubation at 37C, 1uL CellTiter-Fluor reagent (Promega Corporation, Madison, WI) was added to each well of the assay plates using Flying Reagent Dispenser (FRD, Aurora Discovery, San Diego, CA). After 1hr incubation at 37C and 5% CO2, the fluorescence signal was quantified using a ViewLux plate reader (PerkinElmer, Shelton, CT).
Background: Quantitative high-throughput screening tests each substance at several concentrations.
`O=C1NC2CCCCN2C12CCN(CCCN1c3ccccc3CCc3ccc(Cl)cc31)CC2` (stereo not given): the Potency is 26.6 µM (active). Take `C/C=C/CO`: the “activity change, negative = cytotoxicity” value is 1.72% (inactive).

Consider `COc1cccc(CCc2ccccc2OCC(CN(C)C)OC(=O)CCC(=O)O)c1` (stereo not given), for which the Potency was 26.6 µM (active). With `CCCCCCC(C)OC(=O)COc1nc(F)c(Cl)c(N)c1Cl` (stereo not given), the “activity change, negative = cytotoxicity” value was 0.195% (inactive). On to `CCNc1nc(NC(C)CC)nc(OC)n1` (stereo not given), for which the “activity change, negative = cytotoxicity” value is -10.9% (inactive). The same measure, in the same setting: the figure for `C#CC(O)CCC` (stereo not given) is -0.328% (inactive). For the compound `COc1cc(C=C2CCC/C(=C\c3ccc(O)c(OC)c3)C2=O)ccc1O`, the Potency was 29.8 µM (active). With `CCCCCCCC(OC)OC`, the “activity change, negative = cytotoxicity” value is 2.2% [at 42.5 µM] (inactive). The same measure, in the same setting: with `C[Si](C)(C)Cl` the figure was 3.03% (inactive). The same measure, in the same setting: with `CCOC(/C=C(\C)CCC=C(C)C)OCC` the figure was -1.36% (inactive). In the case of `CN(Cc1cc(Br)cc(Br)c1N)C1CCCCC1`, the “activity change, negative = cytotoxicity” value is -0.973% [at 42.5 µM] (inactive). Same read-out and setting: the figure for `CCCCCCCCC(C)=O` is 3.59% (inactive); for `O=C(O)Cc1ccc(OCCNC[C@H](O)c2ccccc2)cc1` it is -14.8% [at 42.5 µM] (inactive); for `Cc1ccc(O)cn1` it is 1.83% (inactive). The same measure, in the same setting: with `O=S(=O)(O)CCCN1CCOCC1` the figure was 4.96% (inactive). As for `COc1ccc2sc(C(=O)Nc3nnn[nH]3)c(OC(C)C)c2c1`, the Potency was 24.2 µM (active). Consider `NCCCC(O)(P(=O)(O)O)P(=O)(O)O`, for which the “activity change, negative = cytotoxicity” value was 8.48% [at 42.5 µM] (inactive).

For the compound `CC(C)(C)c1n[nH]c(=O)n(N)c1=O`, the “activity change, negative = cytotoxicity” value was -0.686% (inactive). Regarding `C=CC(=O)OCCOCC(CC)(COCCOC(=O)C=C)COCCOC(=O)C=C`, the Potency is 63.7 µM (active). Turning to `C=C(C)C(=O)OCCC[Si](Cl)(Cl)Cl`, the “activity change, negative = cytotoxicity” value is 7.07% (inactive).

As to `CCOC(=O)CC(C)O` (stereo not given), the “activity change, negative = cytotoxicity” value is 2.4% (inactive).

Consider `CC1=C(/C=C/C(C)=C/C=C/C(C)=C/C(=O)Nc2ccc(O)cc2)C(C)(C)CCC1`, for which the Potency was 49.8 µM (active) and 26.6 µM (active).

As for `CCCCCCCCCCCCCCNCCO`, the “activity change, negative = cytotoxicity” value was 6.35% [at 42.5 µM] (inactive). Regarding `CN1[C@@H]2CC[C@H]1CC(OC(=O)C(CO)c1ccccc1)C2` (stereo not given in full), the “activity change, negative = cytotoxicity” value is -10.5% (inactive).

Take `CCCC(O)C(O)CO` (stereo not given): the “activity change, negative = cytotoxicity” value is 0.187% (inactive).

`O=C(Oc1ccccc1)c1cccc(C(=O)Oc2ccccc2)c1`: the “activity change, negative = cytotoxicity” value is 1.89% (inactive). As to `CCOCN(C(=O)CS(=O)(=O)O)c1c(C)cccc1CC`, the “activity change, negative = cytotoxicity” value is -0.496% (inactive). For `CC1(C)C(=O)N(CO)C(=O)N1CO`, the “activity change, negative = cytotoxicity” value is 0.034% (inactive). Turning to `CN(C)CCN1CCOCC1`, the “activity change, negative = cytotoxicity” value was 2.36% (inactive). In the case of `Cc1cc2c(C(C)C)c(O)c(O)c(C=O)c2c(O)c1-c1c(C)cc2c(C(C)C)c(O)c(O)c(C=O)c2c1O`, the Potency was 18.8 µM (active). Consider `Cc1cnccn1`, for which the “activity change, negative = cytotoxicity” value is 0.507% (inactive). For the compound `COc1ccccc1OCCNCC(O)COc1cccc2[nH]c3ccccc3c12` (stereo not given), the Potency is 23.7 µM (active). Turning to `C/C=C/C=N/NC(=O)c1ccncc1`, the “activity change, negative = cytotoxicity” value was -19.3% [at 42.5 µM] (inactive). The same measure, in the same setting: with `C[Si](C)O[Si](C)C` the figure was -1.78% (inactive); with `O=CC1CC1`, 4.67% (inactive). Same read-out and setting: the figure for `OCCC(O)CO` (stereo not given) is 0.829% (inactive); for `CCC(C)c1ccccc1` (stereo not given) it is 2.63% (inactive); for `CCc1cccc(CC)c1N(COC)C(=O)CS(=O)(=O)O` it is -0.07% (inactive). Consider `Cc1cc(Nc2ccc(O)cc2)ccc1N`, for which the Potency was 30.5 µM (active). `Clc1cccnc1`: the “activity change, negative = cytotoxicity” value was -2.03% (inactive).
